Laboratory results reported in PubChem BioAssay AID1159580 (chemical genetic matrix, 2015).
Among all 5,500 compounds or so, about 2,000 (36%) were called active. Another 18% or so got no clear call; they are omitted. No stated cut-off is given here; in the data, active means normalized growth mostly below about 0.91 (no sharp cut-off); inconclusive means no clear call, values can overlap the other calls; inactive means mostly above about 0.92. The list shows a part of the results.

Assay: chemical genetic growth profiling, strain panel (AID 1159580);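 further: tested at 20 µM; growth read once vehicle control cultures reached saturation at 30 °C; 1 = growth at the plate median or of vehicle wells; lower values mean less growth of the strain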
Details: S. cerevisiae deletion strains, growth OD
[1] = locus YAR019C, strain CDC15, hits give low values
[2] = locus YBL105C, strain PKC1, hits give low values
[3] = locus YBR135W, strain CKS1, hits give low values
[4] = locus YBR136W, strain MEC1, hits give low values
[5] = locus YBR160W, strain CDC28, hits give low values
[6] = locus YDL017W, strain CDC7, hits give low values
[7] = locus YDL028C, strain MPS1, hits give low values
[8] = locus YDL101C, strain DUN1, hits give low values
[9] = locus YDL108W, strain KIN28, hits give low values
[10] = locus YDL132W, strain cdc53, hits give low values
[11] = locus YDL214C, strain PRR2, hits give low values
[12] = locus YDR052C, strain DBF4, hits give low values
[13] = locus YDR054C, strain cdc34, hits give low values
[14] = locus YDR226W, strain ADK1, hits give low values
[15] = locus YDR477W, strain SNF1, hits give low values
[16] = locus YER123W, strain YCK3, hits give low values
[17] = locus YER133W, strain GLC7, hits give low values
[18] = locus YFL009W, strain cdc4, hits give low values
[19] = locus YFL029C, strain CAK1, hits give low values
[20] = locus YFR003C, strain YPI1, hits give low values
[21] = locus YFR019W, strain FAB1, hits give low values
[22] = locus YFR028C, strain CDC14, hits give low values
[23] = locus YGR040W, strain KSS1, hits give low values
[24] = locus YGR052W, strain FMP48, hits give low values
[25] = locus YGR092W, strain DBF2, hits give low values
[26] = locus YHR030C, strain SLT2, hits give low values
[27] = locus YHR079C, strain IRE1, hits give low values
[28] = locus YHR082C, strain KSP1, hits give low values
[29] = locus YHR205W, strain SCH9, hits give low values
[30] = locus YIL147C, strain SLN1, hits give low values
[31] = locus YJL095W, strain BCK1, hits give low values
[32] = locus YJL128C, strain PBS2, hits give low values
[33] = locus YJL157C, strain FAR1, hits give low values
[34] = locus YJR016C, strain ILV3, hits give low values
[35] = locus YJR066W, strain TOR1 (second series), hits give low values
[36] = locus YJR066W, strain TOR1, hits give low values
[37] = locus YKL048C, strain ELM1, hits give low values
[38] = locus YKL067W, strain YNK1, hits give low values
[39] = locus YKL101W, strain HSL1, hits give low values
[40] = locus YKL193C, strain SDS22, hits give low values
[41] = locus YKL203C, strain TOR2, hits give low values
[42] = locus YLR113W, strain HOG1, hits give low values
[43] = locus YLR133W, strain CKI1, hits give low values
[44] = locus YLR403W, strain SFP1, hits give low values
[45] = locus YML070W, strain DAK1, hits give low values
[46] = locus YMR001C, strain CDC5, hits give low values
[47] = locus YMR205C, strain PFK2 (second series), hits give low values
[48] = locus YMR277W, strain FCP1, hits give low values
[49] = locus YNL006W, strain LST8, hits give low values
[50] = locus YNL020C, strain ARK1, hits give low values
[51] = locus YNL161W, strain CBK1, hits give low values
[52] = locus YNL183C, strain NPR1, hits give low values
[53] = locus YNL207W, strain RIO2, hits give low values
[54] = locus YNL222W, strain SSU72, hits give low values
[55] = locus YNL307C, strain MCK1 (second series), hits give low values
[56] = locus YOL078W, strain AVO1, hits give low values
[57] = locus YOL136C, strain PFK27, hits give low values
[58] = locus YOR061W, strain CKA2, hits give low values
[59] = locus YOR119C, strain RIO1, hits give low values
[60] = locus YOR231W, strain MKK1, hits give low values
[61] = locus YOR329C, strain SCD5, hits give low values
[62] = locus YPL031C, strain PHO85, hits give low values
[63] = locus YPL153C, strain RAD53, hits give low values
[64] = locus YPL204W, strain HRR25, hits give low values
[65] = locus YPL209C, strain IPL1, hits give low values
[66] = locus YPL256C, strain CLN2, hits give low values
[67] = locus YPR025C, strain CCL1, hits give low values
[68] = locus YPR106W, strain ISR1, hits give low values
[69] = locus YPR111W, strain DBF20, hits give low values
[70] = strain NNK1, hits give low values
[71] = strain TSCII, hits give low values

Measured: normalized growth

CC(C)c1cccc(C(C)C)c1OC(=O)NC(=O)c1c(Cl)cccc1Cl
inactive: [1] 0.98 | [2] 0.984 | [3] 0.983 | [4] 0.989 | [5] 0.985 | [6] 0.985 | [7] 0.989 | [8] 0.971 | [9] 0.985 | [10] 0.985 | [11] 0.974 | [12] 0.978 | [13] 0.977 | [14] 0.975 | [15] 0.982 | [16] 0.942 | [17] 0.983 | [18] 0.99 | [19] 0.979 | [20] 0.982 | [21] 0.969 | [22] 0.988 | [23] 0.979 | [24] 1.01 | [25] 0.992 | [26] 0.966 | [27] 0.911 | [28] 1.04 | [29] 0.945 | [30] 0.988 | [31] 0.956 | [32] 0.928 | [33] 0.957 | [34] 0.985 | [35] 0.945 | [36] 1.03 | [37] 0.986 | [38] 0.966 | [39] 0.956 | [40] 0.99 | [41] 1.01 | [42] 0.866 | [43] 0.96 | [44] 0.962 | [45] 0.972 | [46] 0.986 | [47] 0.98 | [48] 0.986 | [49] 0.982 | [50] 0.957 | [51] 0.976 | [52] 0.979 | [53] 0.98 | [54] 0.987 | [55] 0.958 | [56] 0.985 | [57] 0.945 | [58] 0.972 | [59] 1.04 | [60] 0.945 | [61] 0.971 | [62] 0.954 | [63] 0.984 | [64] 0.943 | [65] 0.991 | [66] 0.919 | [67] 0.982 | [68] 0.978 | [69] 0.96 | [70] 0.962 | [71] 0.978

COC(=O)c1cc([N+](=O)[O-])ccc1S(=O)(=O)Cc1ccc(Cl)cc1
inactive: [1] 0.971 | [2] 0.983 | [3] 0.991 | [4] 0.967 | [5] 0.998 | [6] 0.985 | [7] 0.98 | [8] 0.987 | [9] 0.988 | [10] 0.991 | [11] 0.952 | [12] 0.996 | [13] 0.983 | [14] 0.985 | [15] 0.948 | [16] 0.955 | [17] 0.956 | [18] 0.99 | [19] 0.974 | [20] 0.992 | [21] 0.974 | [22] 0.981 | [23] 0.941 | [24] 1.04 | [25] 0.946 | [26] 0.937 | [27] 0.97 | [28] 0.995 | [29] 0.98 | [30] 0.981 | [31] 0.966 | [32] 0.967 | [33] 0.964 | [34] 0.993 | [35] 0.88 | [36] 0.965 | [37] 0.976 | [38] 0.956 | [39] 0.949 | [40] 0.984 | [41] 1 | [42] 0.957 | [43] 0.951 | [44] 0.957 | [45] 0.958 | [46] 0.984 | [47] 0.957 | [48] 0.992 | [49] 0.996 | [50] 0.96 | [51] 0.988 | [52] 0.97 | [53] 0.98 | [54] 0.988 | [55] 0.976 | [56] 0.991 | [57] 0.952 | [58] 0.948 | [59] 0.973 | [60] 0.98 | [61] 0.984 | [62] 0.955 | [63] 0.951 | [64] 0.95 | [65] 0.983 | [66] 0.945 | [67] 0.987 | [68] 0.985 | [69] 0.984 | [70] 0.982 | [71] 0.981
